PubChem BioAssay AID504843 (Broad Institute, 2011)
In all, about 1,200 compounds went through this assay and about 360 (30%) were called active. These entries were drawn from the full list. Potency and affinity values are given separately. A number with no mark means an inactive call. No rule for the calls is given here.

Assay: antibacterial activity by ATP level – BacTiter-Glo luminescence, cherry-picked samples, counter-screen, dose response (AID 504843);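 also: growth measured after 8 h incubation at 30 °C; 0% = median of sample compound wells and -100% = antibiotic control wells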
Settings: bacterial growth; series mostly up to 15 µM; activity change, negative = inhibition: at the top concentration

SMILES	activity change, negative = inhibition [%]
COc1ccc(S(=O)(=O)N(C)C)cc1NC(=O)CSc1nnc(-c2cccnc2)o1	6.6
CC1=CC(C)(C)N2C(=O)C3(C(C#N)=C(N)OC4=C3C(=O)CCC4)c3c(C)c(C)cc1c32 (stereo not given)	5.51
CC1(C)CC(=O)C=C(NCCN2CCN(C(=O)Nc3ccccc3)CC2)C1	19.7
COCCCN=C(c1ccco1)n1c(=S)nc(-c2ccco2)n(CCCOC)c1=S	6.13
O=C(COc1ccc([N+](=O)[O-])cc1)Nc1cc(S(=O)(=O)N2CCCCC2)ccc1N1CCCCC1	8.82
CSc1ccccc1NC(=O)CN(C)CC(=O)Nc1ccc(S(=O)(=O)N2CCCC2)cc1	6.77
Cc1c(C)c2c(C)nn(-c3ccccc3)c2[nH]c1=O	-4.55
CC(C)C(c1nnnn1C1CCCC1)N1CCC(C(N)=O)CC1 (stereo not given)	-2.09
Cc1ccc(-n2nnnc2-c2cnc3cc4c(cc3c2C)OCO4)cc1	1.35
O=C(Cc1ccccc1Cl)c1ccccc1	10
O=C(NCc1ccccn1)C1CC(c2ccccc2O)=NO1 (stereo not given)	-9.99
COc1cc2cc(CN(CCO)S(=O)(=O)c3ccccc3Cl)c(=O)[nH]c2cc1OC	0.781
COC(=O)Nc1ccc2c(c1)N(C(=O)CCN1CCOCC1)c1ccccc1S2	-14.7
CC(C)(C)OC(=O)N(CCc1ccccc1)Cc1cccc(OCc2cccc(NC(=O)/C=C/c3ccccc3)c2)c1	7.89
CCc1ccc(N2CC34C=CC(O3)C(C(=O)OC(C)C)C4C2=O)cc1 (stereo not given)	18.4
Cc1nnc(SCc2ccccc2CSc2nnc(C)s2)s1	1.42
Cc1onc(-c2ccccc2)c1C(=O)NCc1ccc(F)cc1	-6.92
Cc1onc(-c2c(F)cccc2Cl)c1C(=O)Nc1sc2c(c1C#N)CCC(C(C)(C)C)C2 (stereo not given)	-16.8
Cn1c(C(=O)NCc2cccs2)cc2c(=O)n(C)c3ccccc3c21	-14.9
CCCOc1ccc(/C(O)=C2/C(=O)C(=O)N(CCN(C)C)C2c2ccc(O)c(OC)c2)cc1 (stereo not given)	8.34
COC(=O)CSc1ccc(C#N)c(SCC(=O)OC)c1	10.5
CCN(CC)C(=O)C1=C(C)NC(=O)NC1c1c(F)cccc1Cl (stereo not given)	9.12
CCOC(=O)C1=C(C)NC(=S)NC1c1cc(C)sc1C (stereo not given)	1.75
Nc1ccc2c(c1)-c1ccccc1S(=O)(=O)N2	-7.08
CCCOc1cccc(C(=O)Nc2ccc(Br)cc2F)c1	13.1
CCOC(=O)c1ccccc1-n1nnnc1C	14.4
O=C(CNc1ccc(Cl)cc1)c1ccc(Br)cc1	12.4

SMILES	activity change, negative = inhibition [%]
O=S(=O)(/N=C(/Nc1ccccc1)c1ccccc1)c1cccs1	14.9
COc1ccc(-c2cc(C(=O)Oc3ccc([N+](=O)[O-])cc3)c3ccccc3n2)cc1	13.5
COC(=O)COc1cc2ccccc2cc1C(=O)Nc1ccccc1	11.7
CCc1ccc(C(=O)Nc2ccc(S(=O)(=O)Nc3nc(C)cc(C)n3)cc2)o1	-4.41
CCO[C@@H]1OC(C(=O)O)=C[C@H](C)[C@H]1CCCO	-6.26
O=C(O)C1(C(=O)O)CCC1	-7.92
Cc1occc1C(=O)NCc1cccc(CNC(=O)c2ccoc2C)c1	-3.57
O=C(Cn1cc(C(F)(F)F)ccc1=O)OCC(=O)c1ccc[nH]1	-0.317
COc1ccc(-c2[nH]nc3c2C(c2ccoc2)C(C#N)=C(N)O3)cc1 (stereo not given)	10.6
COc1ccccc1N1CCN(C(=O)c2cc3c(=O)n4ccccc4nc3s2)CC1	4.25
N#Cc1ccccc1S(=O)(=O)N1CCN(CC(=O)Nc2ccnn2C2CCCC2)CC1	1.24
C=CCOc1ccccc1CN1CCC(n2nccc2NC(=O)C2CC2)CC1	-0.759
COc1ccccc1-c1ccc(=O)n(CC(=O)Nc2ccc(C(=O)N3CCCC3)cc2)n1	-8.64
COc1ccccc1C(=O)Nc1ccnn1C1CCN(Cc2cnn(C)c2)CC1	-9.99
C[C@H]1CN([C@@H](C)CO)C(=O)c2cccc(NS(=O)(=O)c3ccc(F)cc3)c2O[C@H]1CN(C)Cc1ccc(Cl)c(Cl)c1	21.8
CNC(=O)CN(c1ccc(C(C)C)cc1)S(C)(=O)=O	0.765
CC1CCN(C(=O)C2(NC(=O)Nc3cccc(F)c3)CCCCC2)CC1	14.5
CCOc1ccc(NC(=O)c2cccc(OC(=S)N3CCC(C)CC3)c2)cc1	-6.49
Cc1nc2ccc(C(=O)Nc3ccc4nc[nH]c4c3)cc2[nH]1	21.4
O=C(N[C@@H](Cc1ccccc1)C(=O)NC1CC1)c1ccc(Cl)cc1	-0.277
CN1C(=O)N(C)C2(c3ccccc3)NC(=O)NC12c1ccccc1 (stereo not given)	-6.8
O=C(CC1SCCNC1=O)Nc1cccc(Cl)c1 (stereo not given)	7.99
COC(=O)CN1C(=O)N/C(=C/c2ccccc2OC)C1=O	-2.13
Nc1nnc(-c2ccc(F)cc2)s1	-6.94
O=C(CSc1nnc(-c2ccncc2)s1)Nc1ccc(Cl)c(C(=O)O)c1	19.2
CC(C)c1nnc(NC(=O)CCS(=O)(=O)Cc2ccccc2)s1	-6.44
O=C(COc1ccc2c3c(c(=O)oc2c1)CCCC3)NCc1ccncc1	-29.5

SMILES	activity change, negative = inhibition [%]
O=C(O)CCC(=O)Nc1sc2c(c1C(=O)Nc1cccc3ccccc13)CCCCC2	0.5
O=C(NCc1ccc(Cl)cc1)c1cccc(NC2=NC3CS(=O)(=O)CC3S2)c1 (stereo not given)	8.12
Cc1onc(C(=O)NCc2ccc(F)cc2)c1[N+](=O)[O-]	2.68
COc1ccc2c3c(c(=O)oc2c1OCC(N)=O)CCCC3	-17.5
O=C(COc1ccc2c3c(c(=O)oc2c1)CCCC3)NCC(O)c1ccccc1 (stereo not given)	-8.59
Cc1ccc2c(CC(=O)Nc3ccc(N4CCN(C)CC4)cc3C)coc2c1	20.9
CCOCCCNC(=S)NCCNc1nc2ccc(C)cc2cc1C#N	5.71
COc1cc(C(=O)NC(c2ccccc2)c2ccccc2)cc(OC)c1C	-4.22
O=C(Cn1c(=O)n(-c2ccc(F)cc2)c(=O)c2sccc21)NC1CCCCC1	-1.56
O=C(NNc1ncnc2c1cnn2-c1ccccc1)c1cccs1	-12.2
CC(C)S(=O)(=O)C1=NSC2=NC(=O)/C(=C\c3ccc(-c4cccc(C(=O)O)c4)o3)C(=N)N21	6.02
CCc1nc2cc3sc(CC)nc3cc2s1	-14
O=C(CCNc1n[nH]c(=O)[nH]c1=O)N1CCCCC1	12.4
C(=N\n1cncn1)/c1ccc(N2CCOCC2)cc1	-9.77
Cc1cnc(C(=O)OCC(=O)c2ccc(-c3ccccc3)cc2)cn1	-0.804
CN(C(=O)COC(=O)c1cccc(S(=O)(=O)N2CCOCC2)c1)C1CCS(=O)(=O)C1 (stereo not given)	-2.99
O=C(OCC(=O)N1CCCC1=O)c1cccc(S(=O)(=O)N2CCOCC2)c1	1.48
Cc1ccc(C(=O)N/C(=C\c2cn(S(=O)(=O)N(C)C)c3ccccc23)C(=O)NCCCN2CCOCC2)cc1	1.64
COc1ccc(S(=O)(=O)N2CCN(CC(=O)Nc3c(C)n[nH]c3C)CC2)cc1OC	22.9
COc1ccc(C)cc1S(=O)(=O)N(CC(=O)NC1CCCC1)c1ccc(F)cc1	10.7
COc1cc(CNCc2ccccn2)ccc1OCc1c(Cl)cccc1Cl	1.71
Cc1nn(-c2ccccc2)c(Cl)c1/C=N/NC(=O)c1ccccc1NS(=O)(=O)c1cccs1	11.3
CCOC(=O)c1c(NC(=O)C2C3C=CC(C3)C2C(=O)O)sc2c1CCC(C)C2 (stereo not given)	-13
COc1ccc(OC)c(S(=O)(=O)N2CCC(C(=O)NC3CC3)CC2)c1	9.45
COc1ccc(S(=O)(=O)N2CCC(C(=O)N3CCN(C)CC3)CC2)cc1Cl	-12.6
COc1cccc(C(=O)N(CN2CCCC2=O)c2cccc(Cl)c2)c1OC	-0.914
NS(=O)(=O)c1cc(C(=O)O)c(NCc2ccco2)cc1Cl	9.75

SMILES	activity change, negative = inhibition [%]
COc1ccc(S(=O)(=O)NCCSCc2ccco2)cc1Cl	-3.17
CS(=O)(=O)c1ccc([C@@H](O)[C@@H](CF)NC(=O)C(Cl)Cl)cc1	-13.5
CCC[C@@H]1C[C@@H](C(=O)N[C@H]([C@@H](C)O)[C@H]2O[C@H](SC)[C@H](O)[C@@H](O)C2O)N(C)C1 (stereo not given in full)	-11.7
O=C(O)CCc1ccc(-c2cccs2)o1	5.51
c1ccc(CC2=NCCN2)cc1	-0.359
Cc1ccc2[nH]c(=O)c(CNS(=O)(=O)c3ccccc3)c(-c3ccccc3)c2c1	17.9
Cc1ccccc1Nc1nnc(C)c(=O)[nH]1	10.6
Cc1cccc(-c2onc3ccc(C4(C)OCCO4)cc23)c1	11.3
COc1ccc(/C=N/NC(=O)COc2cc(C)cc(C)c2)cc1COC(C)=O	1.36
Cc1ccc(NC(=O)CSc2nccn2C)cc1F	-13.7
CCn1c(SCC(=O)NC2CCCCC2)nnc1-c1cccnc1	9.43
Cc1ccc(N2CC(C(=O)Nc3cc(C(F)(F)F)ccc3N3CCCC3)CC2=O)cc1 (stereo not given)	-1.85
CCOCCCNC(=O)C(c1ccc(C)cc1)N(Cc1cccs1)C(=O)c1ccccc1O (stereo not given)	-28.2
COc1ccc(OC)c(C(=O)CSc2nnc(-c3cccs3)o2)c1	12.4
O=C(Nc1ccc(C(=O)O)cc1)/C(=C\C=C\c1ccccc1)NC(=O)c1ccccc1Br	-18.5
Cc1noc(NS(=O)(=O)c2ccc(NC(=O)c3ccoc3C)cc2)c1C	19.2
O=C(O)c1ccn(COc2ccc(Br)cc2)n1	5.36
Cc1ccc(NC(=O)c2cc(N3C(=O)C4CC=CCC4C3=O)ccc2N2CCOCC2)cc1Cl (stereo not given)	0.728
CCOc1ccc(N(CC(=O)NCc2ccc(OC)cc2)S(=O)(=O)c2c(C)[nH]c(=O)[nH]c2=O)cc1	14.2
CN1CCc2c(sc3nc(SCC(=O)N4CCOCC4)nc(N)c23)C1	12.1
Cc1cc(C)c(C#N)c(Oc2ccccc2Br)n1	-1.47
Cc1nnc(Nc2ccc(Cl)c(C(F)(F)F)c2)[nH]c1=O	2.24
CC(/C=N/NC(=O)c1n[nH]c2c1CCC2)=C\c1ccccc1	-2.7
CCCN=C1N(CC)C[C@@H]2[C@@H]3C(=O)N(C)C(=O)[C@@H]3[C@](Cc3ccccc3)(C(=O)OC)N12	18.6
